In paper PMC7862700, “An all-to-all approach to the identification of sequence-specific readers for epigenetic DNA modifications on cytosine”:

Experiments:
Test in all cases: DAPPL (digital affinity profiling via proximity ligation, sequencing); 10 mM Tris-HCl pH 7.5, 50 mM NaCl, 1 mM DTT, 4% glycerol, room temperature, 30 min; GST-TFs on glutathione beads, 16-mer random dsDNA library, 0.1% formaldehyde crosslink after washing; high values mean tight binding
Settings in all cases: protein: recombinant; tags: N-terminal GST; dsDNA, one strand shown
ERF = target: T1, ERF (Homo sapiens, UniProt P50548 1-548)
T1 sequence: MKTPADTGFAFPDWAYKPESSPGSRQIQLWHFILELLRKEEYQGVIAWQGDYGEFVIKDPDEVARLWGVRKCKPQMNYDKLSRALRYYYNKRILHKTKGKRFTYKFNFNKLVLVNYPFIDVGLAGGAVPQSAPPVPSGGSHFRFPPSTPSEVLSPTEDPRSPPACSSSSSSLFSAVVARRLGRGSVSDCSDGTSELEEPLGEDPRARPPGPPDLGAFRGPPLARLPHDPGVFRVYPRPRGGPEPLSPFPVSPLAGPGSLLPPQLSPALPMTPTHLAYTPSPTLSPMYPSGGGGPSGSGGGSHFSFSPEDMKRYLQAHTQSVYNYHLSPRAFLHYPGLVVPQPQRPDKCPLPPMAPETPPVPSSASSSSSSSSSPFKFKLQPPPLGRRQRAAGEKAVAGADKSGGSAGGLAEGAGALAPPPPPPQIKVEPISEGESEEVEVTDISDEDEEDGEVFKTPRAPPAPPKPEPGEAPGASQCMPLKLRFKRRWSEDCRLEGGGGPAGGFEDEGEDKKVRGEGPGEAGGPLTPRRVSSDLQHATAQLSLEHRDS
Method in brief: (§1)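 After expression in yeast as GST fusions, human transcription factors were bound to glutathione beads, DNA-barcoded and mixed with a tag-only sample. The pools were incubated with 200 nmole of a 16-mer random double-stranded DNA library in Tris/NaCl/DTT/glycerol buffer (30 min, room temperature), washed and crosslinked with 0.1% formaldehyde. Proximity ligation with BsaI/T4 ligase ran for 1 h at 37 °C, before PCR amplification and sequencing on an Illumina NextSeq500. Binding signal is a hexamer's read frequency for a factor divided by its frequency for the tag-only sample.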

ETV3L = target: T2, ETV3L (Homo sapiens, UniProt Q6ZN32 1-361)
T2 sequence: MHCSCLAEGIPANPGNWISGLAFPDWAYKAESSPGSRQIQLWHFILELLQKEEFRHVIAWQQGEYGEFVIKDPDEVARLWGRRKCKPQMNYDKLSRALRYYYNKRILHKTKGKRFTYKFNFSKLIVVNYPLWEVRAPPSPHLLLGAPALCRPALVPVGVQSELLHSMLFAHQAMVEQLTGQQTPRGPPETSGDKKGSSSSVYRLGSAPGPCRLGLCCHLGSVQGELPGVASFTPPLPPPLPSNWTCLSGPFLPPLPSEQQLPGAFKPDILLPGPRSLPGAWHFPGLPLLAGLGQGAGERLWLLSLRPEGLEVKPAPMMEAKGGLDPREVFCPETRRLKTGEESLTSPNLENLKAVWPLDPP
Method in brief: as §1

ETS2 = target: T3, ETS2 (Homo sapiens, UniProt P15036 1-469)
T3 sequence: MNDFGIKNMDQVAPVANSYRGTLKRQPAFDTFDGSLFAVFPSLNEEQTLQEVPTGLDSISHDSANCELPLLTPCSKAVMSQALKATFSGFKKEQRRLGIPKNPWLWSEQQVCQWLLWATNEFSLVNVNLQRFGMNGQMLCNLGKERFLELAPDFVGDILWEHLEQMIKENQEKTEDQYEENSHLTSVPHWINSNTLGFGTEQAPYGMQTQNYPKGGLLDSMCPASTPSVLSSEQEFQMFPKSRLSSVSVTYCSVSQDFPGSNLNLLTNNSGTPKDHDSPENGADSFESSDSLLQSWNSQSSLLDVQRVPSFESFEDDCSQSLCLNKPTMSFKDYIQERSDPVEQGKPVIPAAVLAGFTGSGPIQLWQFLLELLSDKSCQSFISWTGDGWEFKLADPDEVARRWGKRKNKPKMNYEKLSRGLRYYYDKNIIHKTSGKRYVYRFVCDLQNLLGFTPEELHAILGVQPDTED
Method in brief: as §1

SPDEF = target: T4, SPDEF (Homo sapiens, UniProt O95238 1-335)
T4 sequence: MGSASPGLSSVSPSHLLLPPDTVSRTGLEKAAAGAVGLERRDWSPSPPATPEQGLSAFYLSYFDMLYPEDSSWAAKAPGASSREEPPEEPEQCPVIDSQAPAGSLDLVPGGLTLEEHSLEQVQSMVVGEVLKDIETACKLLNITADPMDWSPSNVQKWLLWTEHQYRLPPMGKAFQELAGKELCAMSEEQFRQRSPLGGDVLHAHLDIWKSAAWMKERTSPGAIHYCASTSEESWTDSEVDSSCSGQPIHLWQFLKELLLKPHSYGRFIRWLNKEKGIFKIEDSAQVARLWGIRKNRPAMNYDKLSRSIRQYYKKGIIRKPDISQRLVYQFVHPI
Method in brief: as §1

ETV7 = target: T5, ETV7 (Homo sapiens, UniProt Q9Y603 1-341)
T5 sequence: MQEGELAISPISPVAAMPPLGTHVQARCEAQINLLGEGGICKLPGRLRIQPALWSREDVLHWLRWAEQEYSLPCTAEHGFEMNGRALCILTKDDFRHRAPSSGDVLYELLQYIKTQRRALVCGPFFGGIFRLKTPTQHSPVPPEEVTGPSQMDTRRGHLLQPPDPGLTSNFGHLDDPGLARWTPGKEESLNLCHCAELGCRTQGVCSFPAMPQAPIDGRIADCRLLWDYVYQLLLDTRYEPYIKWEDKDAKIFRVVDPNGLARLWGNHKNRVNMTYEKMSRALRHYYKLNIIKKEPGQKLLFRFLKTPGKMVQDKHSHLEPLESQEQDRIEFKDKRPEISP
Method in brief: as §1

ELF5 = target: T6, ELF5 (Homo sapiens, UniProt Q9UKW6-2 1-255)
T6 sequence: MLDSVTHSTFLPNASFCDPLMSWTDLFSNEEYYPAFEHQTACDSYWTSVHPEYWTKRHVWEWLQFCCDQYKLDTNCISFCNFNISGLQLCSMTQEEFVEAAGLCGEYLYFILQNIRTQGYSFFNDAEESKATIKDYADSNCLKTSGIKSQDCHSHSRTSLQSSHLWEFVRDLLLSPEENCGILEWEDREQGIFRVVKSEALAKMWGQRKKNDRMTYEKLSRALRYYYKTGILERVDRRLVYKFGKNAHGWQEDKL
Method in brief: as §1

ETV3 = target: T7, ETV3 (Homo sapiens, UniProt P41162-2 1-143)
T7 sequence: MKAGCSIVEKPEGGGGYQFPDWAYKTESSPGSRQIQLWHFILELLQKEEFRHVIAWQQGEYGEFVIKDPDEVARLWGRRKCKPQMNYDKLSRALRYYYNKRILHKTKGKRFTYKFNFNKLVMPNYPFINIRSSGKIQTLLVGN
Method in brief: as §1

ETV6 = ETV6 (Homo sapiens, UniProt P41212 1-452)
Sequence of ETV6 (P41212 whole entry): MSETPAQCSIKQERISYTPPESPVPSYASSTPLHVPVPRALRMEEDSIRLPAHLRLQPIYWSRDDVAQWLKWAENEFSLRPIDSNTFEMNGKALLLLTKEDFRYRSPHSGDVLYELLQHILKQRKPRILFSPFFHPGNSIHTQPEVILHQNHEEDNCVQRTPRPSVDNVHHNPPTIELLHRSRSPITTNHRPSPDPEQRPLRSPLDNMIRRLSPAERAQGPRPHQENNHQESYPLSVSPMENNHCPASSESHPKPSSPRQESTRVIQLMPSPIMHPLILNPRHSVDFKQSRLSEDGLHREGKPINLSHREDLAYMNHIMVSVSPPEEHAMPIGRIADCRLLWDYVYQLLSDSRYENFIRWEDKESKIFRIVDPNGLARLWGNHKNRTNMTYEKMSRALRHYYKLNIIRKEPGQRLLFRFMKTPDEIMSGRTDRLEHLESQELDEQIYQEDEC
Method in brief: as §1

Sequence | binding signal (ERF) | binding signal (ETV3L) | binding signal (ETS2) | binding signal (SPDEF) | binding signal (ETV7) | binding signal (ELF5) | binding signal (ETV3) | binding signal (ETV6)
TAAAAA | 1.37 fold enrichment (6-mer frequency, TF over GST control) | 1.37 fold enrichment (6-mer frequency, TF over GST control) | 1.33 fold enrichment (6-mer frequency, TF over GST control) | 1.32 fold enrichment (6-mer frequency, TF over GST control) | 1.31 fold enrichment (6-mer frequency, TF over GST control) | 1.29 fold enrichment (6-mer frequency, TF over GST control) | 1.25 fold enrichment (6-mer frequency, TF over GST control) | 1.26 fold enrichment (6-mer frequency, TF over GST control)
TAAAAT | 1.22 fold enrichment (6-mer frequency, TF over GST control) | 1.28 fold enrichment (6-mer frequency, TF over GST control) | 1.28 fold enrichment (6-mer frequency, TF over GST control) | 1.14 fold enrichment (6-mer frequency, TF over GST control) | 1.17 fold enrichment (6-mer frequency, TF over GST control) | 1.15 fold enrichment (6-mer frequency, TF over GST control) | 1.17 fold enrichment (6-mer frequency, TF over GST control) | 1.18 fold enrichment (6-mer frequency, TF over GST control)
CTCCCG | 1.42 fold enrichment (6-mer frequency, TF over GST control) | 1.43 fold enrichment (6-mer frequency, TF over GST control) | 1.52 fold enrichment (6-mer frequency, TF over GST control) | 1.65 fold enrichment (6-mer frequency, TF over GST control) | 1.73 fold enrichment (6-mer frequency, TF over GST control) | 1.74 fold enrichment (6-mer frequency, TF over GST control) | 1.53 fold enrichment (6-mer frequency, TF over GST control) | 1.57 fold enrichment (6-mer frequency, TF over GST control)
CCCTTC | 1.25 fold enrichment (6-mer frequency, TF over GST control) | 1.44 fold enrichment (6-mer frequency, TF over GST control) | 1.37 fold enrichment (6-mer frequency, TF over GST control) | 1.38 fold enrichment (6-mer frequency, TF over GST control) | 1.43 fold enrichment (6-mer frequency, TF over GST control) | 1.62 fold enrichment (6-mer frequency, TF over GST control) | 1.34 fold enrichment (6-mer frequency, TF over GST control) | 1.5 fold enrichment (6-mer frequency, TF over GST control)
CTGCTC | 1.29 fold enrichment (6-mer frequency, TF over GST control) | 1.43 fold enrichment (6-mer frequency, TF over GST control) | 1.28 fold enrichment (6-mer frequency, TF over GST control) | 1.26 fold enrichment (6-mer frequency, TF over GST control) | 1.29 fold enrichment (6-mer frequency, TF over GST control) | 1.29 fold enrichment (6-mer frequency, TF over GST control) | 1.22 fold enrichment (6-mer frequency, TF over GST control) | 1.16 fold enrichment (6-mer frequency, TF over GST control)
CTCTTG | 1.53 fold enrichment (6-mer frequency, TF over GST control) | 1.42 fold enrichment (6-mer frequency, TF over GST control) | 1.23 fold enrichment (6-mer frequency, TF over GST control) | 1.26 fold enrichment (6-mer frequency, TF over GST control) | 1.27 fold enrichment (6-mer frequency, TF over GST control) | 1.43 fold enrichment (6-mer frequency, TF over GST control) | 1.35 fold enrichment (6-mer frequency, TF over GST control) | 1.2 fold enrichment (6-mer frequency, TF over GST control)
ACTCCG | 1.37 fold enrichment (6-mer frequency, TF over GST control) | 1.52 fold enrichment (6-mer frequency, TF over GST control) | 1.46 fold enrichment (6-mer frequency, TF over GST control) | 1.59 fold enrichment (6-mer frequency, TF over GST control) | 1.4 fold enrichment (6-mer frequency, TF over GST control) | 1.32 fold enrichment (6-mer frequency, TF over GST control) | 1.51 fold enrichment (6-mer frequency, TF over GST control) | 1.47 fold enrichment (6-mer frequency, TF over GST control)
TCAACC | 1.3 fold enrichment (6-mer frequency, TF over GST control) | 1.24 fold enrichment (6-mer frequency, TF over GST control) | 1.22 fold enrichment (6-mer frequency, TF over GST control) | 1.2 fold enrichment (6-mer frequency, TF over GST control) | 1.07 fold enrichment (6-mer frequency, TF over GST control) | 1.07 fold enrichment (6-mer frequency, TF over GST control) | 1.16 fold enrichment (6-mer frequency, TF over GST control) | 1.22 fold enrichment (6-mer frequency, TF over GST control)
ATTTCG | 1.2 fold enrichment (6-mer frequency, TF over GST control) | 1.31 fold enrichment (6-mer frequency, TF over GST control) | 1.3 fold enrichment (6-mer frequency, TF over GST control) | 1.27 fold enrichment (6-mer frequency, TF over GST control) | 1.26 fold enrichment (6-mer frequency, TF over GST control) | 1.27 fold enrichment (6-mer frequency, TF over GST control) | 1.27 fold enrichment (6-mer frequency, TF over GST control) | 1.35 fold enrichment (6-mer frequency, TF over GST control)
GATGGC | 1.4 fold enrichment (6-mer frequency, TF over GST control) | 1.3 fold enrichment (6-mer frequency, TF over GST control) | 1.27 fold enrichment (6-mer frequency, TF over GST control) | 1.29 fold enrichment (6-mer frequency, TF over GST control) | 1.26 fold enrichment (6-mer frequency, TF over GST control) | 1.3 fold enrichment (6-mer frequency, TF over GST control) | 1.3 fold enrichment (6-mer frequency, TF over GST control) | 1.31 fold enrichment (6-mer frequency, TF over GST control)
TACTCC | 1.34 fold enrichment (6-mer frequency, TF over GST control) | 1.26 fold enrichment (6-mer frequency, TF over GST control) | 1.37 fold enrichment (6-mer frequency, TF over GST control) | 1.29 fold enrichment (6-mer frequency, TF over GST control) | 1.21 fold enrichment (6-mer frequency, TF over GST control) | 1.15 fold enrichment (6-mer frequency, TF over GST control) | 1.33 fold enrichment (6-mer frequency, TF over GST control) | 1.23 fold enrichment (6-mer frequency, TF over GST control)
GATGAT | 1.5 fold enrichment (6-mer frequency, TF over GST control) | 1.31 fold enrichment (6-mer frequency, TF over GST control) | 1.23 fold enrichment (6-mer frequency, TF over GST control) | 1.32 fold enrichment (6-mer frequency, TF over GST control) | 1.36 fold enrichment (6-mer frequency, TF over GST control) | 1.24 fold enrichment (6-mer frequency, TF over GST control) | 1.39 fold enrichment (6-mer frequency, TF over GST control) | 1.3 fold enrichment (6-mer frequency, TF over GST control)
TTCAAG | 1.27 fold enrichment (6-mer frequency, TF over GST control) | 1.31 fold enrichment (6-mer frequency, TF over GST control) | 1.21 fold enrichment (6-mer frequency, TF over GST control) | 1.31 fold enrichment (6-mer frequency, TF over GST control) | 1.28 fold enrichment (6-mer frequency, TF over GST control) | 1.18 fold enrichment (6-mer frequency, TF over GST control) | 1.42 fold enrichment (6-mer frequency, TF over GST control) | 1.26 fold enrichment (6-mer frequency, TF over GST control)
ATTCTA | 1.32 fold enrichment (6-mer frequency, TF over GST control) | 1.22 fold enrichment (6-mer frequency, TF over GST control) | 1.3 fold enrichment (6-mer frequency, TF over GST control) | 1.23 fold enrichment (6-mer frequency, TF over GST control) | 1.28 fold enrichment (6-mer frequency, TF over GST control) | 1.15 fold enrichment (6-mer frequency, TF over GST control) | 1.2 fold enrichment (6-mer frequency, TF over GST control) | 1.15 fold enrichment (6-mer frequency, TF over GST control)
GCCTTG | 1.16 fold enrichment (6-mer frequency, TF over GST control) | 1.34 fold enrichment (6-mer frequency, TF over GST control) | 1.25 fold enrichment (6-mer frequency, TF over GST control) | 1.13 fold enrichment (6-mer frequency, TF over GST control) | 1.3 fold enrichment (6-mer frequency, TF over GST control) | 1.17 fold enrichment (6-mer frequency, TF over GST control) | 1.14 fold enrichment (6-mer frequency, TF over GST control) | 1.16 fold enrichment (6-mer frequency, TF over GST control)
